# Reference: paper PMC8384837, “Expanding the binding specificity for RNA recognition by a PUF domain”
# Changes are numbered by the printed parent chain.
# Legend:
# Experiment in all cases: yeast three-hybrid, YBZ-1, SC-Leu-His + 0.5 mM 3-AT, 4 days
# Settings in all cases: tags: N-Gal4 AD-HA kept; label: inside an RPR1-promoter hybrid RNA with tandem MS2 sites; ssRNA
# PUM1 PUF domain R1-RSS = PUM1 PUF domain R1-RSS (Homo sapiens, UniProt Q14671 828-1176, S863R;R864S;Q867S)
# Method in brief: (§1)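 Each repeat of the Pumilio-1 PUF domain was randomized at its three base-contacting residues, and these libraries were co-expressed from a centromeric plasmid with matching RNA elements in strain YBZ-1. After four days on SC-Leu (input) or SC-Leu-His + 0.5 mM 3-AT (selection), the repeat regions were PCR-amplified and Illumina-sequenced. The interaction score compares variant frequency between input and selection as a log change, computed in log2 with a pseudocount of 1 for absent variants.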
# PUM1 PUF domain R5-TRL = PUM1 PUF domain R5-TRL (Homo sapiens, UniProt Q14671 828-1176, C1007T;Q1011L)
# Method in brief: as §1
# PUM1 PUF domain R7-VRR = PUM1 PUF domain R7-VRR (Homo sapiens, UniProt Q14671 828-1176, S1079V;N1080R;E1083R)
# Method in brief: as §1
# PUM1 PUF domain R8-RHA = PUM1 PUF domain R8-RHA (Homo sapiens, UniProt Q14671 828-1176, N1122R;Y1123H;Q1126A)
# Method in brief: as §1
# PUM1 PUF domain R8-PWN = PUM1 PUF domain R8-PWN (Homo sapiens, UniProt Q14671 828-1176, N1122P;Y1123W;Q1126N)
# Method in brief: as §1
# PUM1 PUF domain R4-SRT = PUM1 PUF domain R4-SRT (Homo sapiens, UniProt Q14671 828-1176, N971S;H972R;Q975T)
# Sequence of PUM1 PUF domain R4-SRT (Q14671 828-1176 N971S/H972R/Q975T): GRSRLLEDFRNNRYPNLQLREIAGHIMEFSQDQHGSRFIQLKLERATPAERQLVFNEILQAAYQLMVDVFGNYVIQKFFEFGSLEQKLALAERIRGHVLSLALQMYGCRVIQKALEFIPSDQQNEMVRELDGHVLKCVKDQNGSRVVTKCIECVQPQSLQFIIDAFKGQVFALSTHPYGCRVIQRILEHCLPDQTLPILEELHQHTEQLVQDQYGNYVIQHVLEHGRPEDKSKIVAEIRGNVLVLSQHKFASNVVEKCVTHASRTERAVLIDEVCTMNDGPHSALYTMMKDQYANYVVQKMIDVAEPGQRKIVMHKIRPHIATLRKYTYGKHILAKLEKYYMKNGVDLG
# Method in brief: as §1
# PUM1 PUF domain R4-GMG = PUM1 PUF domain R4-GMG (Homo sapiens, UniProt Q14671 828-1176, N971G;H972M;Q975G)
# Method in brief: as §1
# PUM1 PUF domain R4-VNG = PUM1 PUF domain R4-VNG (Homo sapiens, UniProt Q14671 828-1176, N971V;H972N;Q975G)
# Method in brief: as §1
# PUM1 PUF domain R3-LRV = PUM1 PUF domain R3-LRV (Homo sapiens, UniProt Q14671 828-1176, C935L;Q939V)
# Method in brief: as §1
# PUM1 PUF domain R3-LFR = PUM1 PUF domain R3-LFR (Homo sapiens, UniProt Q14671 828-1176, C935L;R936F;Q939R)
# Method in brief: as §1
# PUM1 PUF domain R3-FRD = PUM1 PUF domain R3-FRD (Homo sapiens, UniProt Q14671 828-1176, C935F;Q939D)
# Method in brief: as §1
# PUM1 PUF domain R3-RPW = PUM1 PUF domain R3-RPW (Homo sapiens, UniProt Q14671 828-1176, C935R;R936P;Q939W)
# Method in brief: as §1
# PUM1 PUF domain R3-NPG = PUM1 PUF domain R3-NPG (Homo sapiens, UniProt Q14671 828-1176, C935N;R936P;Q939G)
# Method in brief: as §1
# PUM1 PUF domain R5-KRI = PUM1 PUF domain R5-KRI (Homo sapiens, UniProt Q14671 828-1176, C1007K;Q1011I)
# Method in brief: as §1
# PUM1 PUF domain R5-RVM = PUM1 PUF domain R5-RVM (Homo sapiens, UniProt Q14671 828-1176, C1007R;R1008V;Q1011M)
# Method in brief: as §1
# PUM1 PUF domain R5-PFP = PUM1 PUF domain R5-PFP (Homo sapiens, UniProt Q14671 828-1176, C1007P;R1008F;Q1011P)
# Method in brief: as §1
# PUM1 PUF domain R3-PYL = PUM1 PUF domain R3-PYL (Homo sapiens, UniProt Q14671 828-1176, C935P;R936Y;Q939L)
# Method in brief: as §1
# PUM1 PUF domain R6-THR = molecular target: T1, PUM1 PUF domain R6-THR (Homo sapiens, UniProt Q14671 828-1176, N1043T;Y1044H;Q1047R)
# T1 sequence: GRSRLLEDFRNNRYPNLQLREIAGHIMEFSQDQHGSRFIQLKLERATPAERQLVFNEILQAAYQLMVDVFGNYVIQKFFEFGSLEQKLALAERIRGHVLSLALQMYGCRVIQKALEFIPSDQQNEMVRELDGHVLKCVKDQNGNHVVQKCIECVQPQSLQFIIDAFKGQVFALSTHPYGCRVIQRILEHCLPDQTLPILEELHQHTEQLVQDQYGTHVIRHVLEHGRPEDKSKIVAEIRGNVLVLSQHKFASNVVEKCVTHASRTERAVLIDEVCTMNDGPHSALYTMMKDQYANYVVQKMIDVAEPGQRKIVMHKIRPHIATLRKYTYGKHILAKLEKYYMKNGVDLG
# Method in brief: as §1
# PUM1 PUF domain R6-IWQ = molecular target: T2, PUM1 PUF domain R6-IWQ (Homo sapiens, UniProt Q14671 828-1176, N1043I;Y1044W)
# T2 sequence: T1 sequence with T216I, H217W, R220Q
# Method in brief: as §1
# PUM1 PUF domain R2-CWP = PUM1 PUF domain R2-CWP (Homo sapiens, UniProt Q14671 828-1176, N899C;Y900W;Q903P)
# Sequence of PUM1 PUF domain R2-CWP (Q14671 828-1176 N899C/Y900W/Q903P): as the sequence (Q14671 828-1176 N971S/H972R/Q975T) above, with N72C, Y73W, Q76P, S144N, R145H, T148Q counted along it
# Method in brief: as §1
sequence,measurement,setting,value
GGCUAGAACUAGUGGAUCCCCCGGCGCCCGGCGGCUCGAGCCCGGGUAAGUGUAAAUCGUCUGCAUGCCGCCGGGCGCCAUGCCUGCAGGUCGACUCUAGAAAACAUG,binding signal,PUM1 PUF domain R1-RSS,3.93 log2 enrichment (interaction score)
GGCUAGAACUAGUGGAUCCCCCGGCGCCCGGCGGCUCGAGCCCGGGUAAGUGUUAAUAGUCUGCAUGCCGCCGGGCGCCAUGCCUGCAGGUCGACUCUAGAAAACAUG,binding signal,PUM1 PUF domain R5-TRL,2.18 log2 enrichment (interaction score)
GGCUAGAACUAGUGGAUCCCCCGGCGCCCGGCGGCUCGAGCCCGGGUAAGUUUAAAUAGUCUGCAUGCCGCCGGGCGCCAUGCCUGCAGGUCGACUCUAGAAAACAUG,binding signal,PUM1 PUF domain R7-VRR,2.18 log2 enrichment (interaction score)
GGCUAGAACUAGUGGAUCCCCCGGCGCCCGGCGGCUCGAGCCCGGGUAAGCGUAAAUAGUCUGCAUGCCGCCGGGCGCCAUGCCUGCAGGUCGACUCUAGAAAACAUG,binding signal,PUM1 PUF domain R8-RHA,4.75 log2 enrichment (interaction score)
same,binding signal,PUM1 PUF domain R8-PWN,3.44 log2 enrichment (interaction score)
GGCUAGAACUAGUGGAUCCCCCGGCGCCCGGCGGCUCGAGCCCGGGUAAGUGUAAAUGGUCUGCAUGCCGCCGGGCGCCAUGCCUGCAGGUCGACUCUAGAAAACAUG,binding signal,PUM1 PUF domain R1-RSS,2.55 log2 enrichment (interaction score)
GGCUAGAACUAGUGGAUCCCCCGGCGCCCGGCGGCUCGAGCCCGGGUAAGUGUAAAUUGUCUGCAUGCCGCCGGGCGCCAUGCCUGCAGGUCGACUCUAGAAAACAUG,binding signal,PUM1 PUF domain R1-RSS,3.21 log2 enrichment (interaction score)
GGCUAGAACUAGUGGAUCCCCCGGCGCCCGGCGGCUCGAGCCCGGGUAAGUGUAUAUAGUCUGCAUGCCGCCGGGCGCCAUGCCUGCAGGUCGACUCUAGAAAACAUG,binding signal,PUM1 PUF domain R4-SRT,2.14 log2 enrichment (interaction score)
same,binding signal,PUM1 PUF domain R4-GMG,2.85 log2 enrichment (interaction score)
same,binding signal,PUM1 PUF domain R4-VNG,2.54 log2 enrichment (interaction score)
GGCUAGAACUAGUGGAUCCCCCGGCGCCCGGCGGCUCGAGCCCGGGUAAGUGUAAGUAGUCUGCAUGCCGCCGGGCGCCAUGCCUGCAGGUCGACUCUAGAAAACAUG,binding signal,PUM1 PUF domain R3-LRV,3.77 log2 enrichment (interaction score)
same,binding signal,PUM1 PUF domain R3-LFR,5.96 log2 enrichment (interaction score)
same,binding signal,PUM1 PUF domain R3-FRD,5.68 log2 enrichment (interaction score)
GGCUAGAACUAGUGGAUCCCCCGGCGCCCGGCGGCUCGAGCCCGGGUAAGUGUAAUUAGUCUGCAUGCCGCCGGGCGCCAUGCCUGCAGGUCGACUCUAGAAAACAUG,binding signal,PUM1 PUF domain R3-RPW,2.6 log2 enrichment (interaction score)
same,binding signal,PUM1 PUF domain R3-LRV,1.41 log2 enrichment (interaction score)
same,binding signal,PUM1 PUF domain R3-NPG,2.86 log2 enrichment (interaction score)
same,binding signal,PUM1 PUF domain R3-LFR,5 log2 enrichment (interaction score)
GGCUAGAACUAGUGGAUCCCCCGGCGCCCGGCGGCUCGAGCCCGGGUAAGUGUCAAUAGUCUGCAUGCCGCCGGGCGCCAUGCCUGCAGGUCGACUCUAGAAAACAUG,binding signal,PUM1 PUF domain R5-KRI,4.51 log2 enrichment (interaction score)
same,binding signal,PUM1 PUF domain R5-RVM,2.54 log2 enrichment (interaction score)
GGCUAGAACUAGUGGAUCCCCCGGCGCCCGGCGGCUCGAGCCCGGGUAAGUGUAAAUAGUCUGCAUGCCGCCGGGCGCCAUGCCUGCAGGUCGACUCUAGAAAACAUG,binding signal,PUM1 PUF domain R8-RHA,3.38 log2 enrichment (interaction score)
same,binding signal,PUM1 PUF domain R4-SRT,3.46 log2 enrichment (interaction score)
same,binding signal,PUM1 PUF domain R5-PFP,4.69 log2 enrichment (interaction score)
same,binding signal,PUM1 PUF domain R5-TRL,3.3 log2 enrichment (interaction score)
same,binding signal,PUM1 PUF domain R3-PYL,5.55 log2 enrichment (interaction score)
same,binding signal,PUM1 PUF domain R4-GMG,1.25 log2 enrichment (interaction score)
same,binding signal,PUM1 PUF domain R3-LFR,1.74 log2 enrichment (interaction score)
same,binding signal,PUM1 PUF domain R6-THR,3.12 log2 enrichment (interaction score)
GGCUAGAACUAGUGGAUCCCCCGGCGCCCGGCGGCUCGAGCCCGGGUAAGUGAAAAUAGUCUGCAUGCCGCCGGGCGCCAUGCCUGCAGGUCGACUCUAGAAAACAUG,binding signal,PUM1 PUF domain R6-IWQ,4.87 log2 enrichment (interaction score)
GGCUAGAACUAGUGGAUCCCCCGGCGCCCGGCGGCUCGAGCCCGGGUAAGUGUAAAAAGUCUGCAUGCCGCCGGGCGCCAUGCCUGCAGGUCGACUCUAGAAAACAUG,binding signal,PUM1 PUF domain R2-CWP,6.72 log2 enrichment (interaction score)
